Records with an inconclusive call do not appear. Values without a mark were called inactive. Calls of active or inactive are those of the source. Unless noted, calls come from the whole dose curve.
test: Primary qHTS for inhibitors of MERS-S pseudo-typed particle cell entry (AID 1479149); details: MERS-S pseudotyped particle entry, luciferase; series mostly up to 57.1 µM; activity change, negative = inhibition: at the top concentration; note: nearly all actives have a fitted effect of over 60% in size; for activity change, negative = inhibition: % is set by controls: 0 for no effect and ±100 for the full control effect

SMILES	outcome	activity change, negative = inhibition
c1ccc2sc(SNC3CCCCC3)nc2c1	inactive [at 114 µM]	–
Cc1ccccc1-n1c(CF)nc2ccc(N)cc2c1=O	inactive	–
CCCCC[C@@H](O)C1C(=O)OC(C)[C@H](O)/C=C/C=C/C=C/C=C/C=C(\C)C(O)C(O)C(O)C[C@H](O)C[C@H](O)C[C@H](O)C[C@H](O)C[C@@H]1O (some centres not stated)	inactive	–
O=C(C[C@@H]1NCCC[C@H]1O)Cn1cnc2cc(Br)c(Cl)cc2c1=O	inactive	–
CCC(=O)O[C@@](Cc1ccccc1)(c1ccccc1)[C@@H](C)CN(C)C	–	-13.2%
CC(=O)O[C@H]1CC[C@H]2[C@@H]3CCC4=CC(=O)CCC4=C3C=C[C@]12C	–	-34.1%
O=[N+]([O-])c1ccccc1	–	-8.27%
C/C(=C\c1csc(C)n1)[C@@H]1C[C@@H]2O[C@]2(C)CCC[C@H](C)[C@H](O)[C@@H](C)C(=O)C(C)(C)[C@@H](O)CC(=O)O1	inactive	–
CC(C)(O)[C@@H]1[C@H]2OC(=O)[C@@H]1[C@]1(O)C[C@H]3O[C@]34C(=O)O[C@H]2[C@]14C	inactive	–
Cn1sc(Cl)cc1=O	inactive	–
C=CC[C@]1(O)CC[C@H]2[C@@H]3CCC4=CCCC[C@@H]4[C@H]3CC[C@@]21C	–	-12.8% [at 114 µM]
C[C@@H](CO)NC(=O)[C@@H]1C=C2c3cccc4[nH]cc(c34)C[C@H]2N(C)C1	–	-16.1%
C[C@]12CC[C@H]3[C@@H](CCC4=C(O)C(=O)CC[C@@H]43)[C@@H]1CC[C@@H]2OC(=O)CCC1CCCC1	inactive	–
CCCCCCCCCC(=O)O[C@H]1CC[C@H]2[C@@H]3CCC4=CC(=O)CC[C@]4(C)[C@H]3CC[C@]12C	inactive	–

test: Primary qHTS for Vero E6 cytotoxicity: counterscreen for inhibitors of SARS-S pseudo-typed particle cell entry (AID 1479150); details: cell viability; series mostly up to 57.1 µM; activity change, negative = cytotoxicity: at the top concentration; note: potency is the fitted concentration of half-maximal effect; for activity change, negative = cytotoxicity: % is set by controls: 0 for no effect and ±100 for the full control effect

SMILES	Potency	activity change, negative = cytotoxicity	outcome
O=C1C2CC=CCC2C(=O)N1SC(Cl)(Cl)Cl (configuration not stated)	20 µM (active)	–	–
c1ccc2sc(SNC3CCCCC3)nc2c1	–	-2.54% [at 114 µM]	–
Cc1ccccc1-n1c(CF)nc2ccc(N)cc2c1=O	–	3.62%	–
CCCCC[C@@H](O)C1C(=O)OC(C)[C@H](O)/C=C/C=C/C=C/C=C/C=C(\C)C(O)C(O)C(O)C[C@H](O)C[C@H](O)C[C@H](O)C[C@H](O)C[C@@H]1O (some centres not stated)	–	–	inactive
O=C(C[C@@H]1NCCC[C@H]1O)Cn1cnc2cc(Br)c(Cl)cc2c1=O	–	–	inactive
CCC(=O)O[C@@](Cc1ccccc1)(c1ccccc1)[C@@H](C)CN(C)C	–	0.333%	–
CC(=O)O[C@H]1CC[C@H]2[C@@H]3CCC4=CC(=O)CCC4=C3C=C[C@]12C	–	-6.59%	–
O=[N+]([O-])c1ccccc1	–	-4.55%	–
C/C(=C\c1csc(C)n1)[C@@H]1C[C@@H]2O[C@]2(C)CCC[C@H](C)[C@H](O)[C@@H](C)C(=O)C(C)(C)[C@@H](O)CC(=O)O1	–	-8.91%	–
CC(C)(O)[C@@H]1[C@H]2OC(=O)[C@@H]1[C@]1(O)C[C@H]3O[C@]34C(=O)O[C@H]2[C@]14C	–	–	inactive
Cn1sc(Cl)cc1=O	–	–	inactive
C=CC[C@]1(O)CC[C@H]2[C@@H]3CCC4=CCCC[C@@H]4[C@H]3CC[C@@]21C	–	-6.62% [at 114 µM]	–
CC[C@H](C)[C@H]1O[C@]2(C=C[C@@H]1C)C[C@@H]1C[C@@H](C/C=C(\C)[C@@H](O[C@H]3C[C@H](OC)[C@@H](O[C@H]4C[C@H](OC)[C@@H](O)[C@H](C)O4)[C@H](C)O3)[C@@H](C)/C=C/C=C3\CO[C@@H]4[C@H](O)C(C)=C[C@@H](C(=O)O1)[C@]34O)O2	–	–	inactive
COC([CH2][Hg])CNC(=O)c1ccccc1OCC(=O)O (configuration not stated)	3.55 µM (active)	–	–
C[C@@H](CO)NC(=O)[C@@H]1C=C2c3cccc4[nH]cc(c34)C[C@H]2N(C)C1	–	4.95%	–
C[C@]12CC[C@H]3[C@@H](CCC4=C(O)C(=O)CC[C@@H]43)[C@@H]1CC[C@@H]2OC(=O)CCC1CCCC1	–	–	inactive
CC[C@H]1CN2CC[C@H]1C[C@@H]2[C@@H](O)c1ccnc2ccc(OC)cc12	–	-1.86%	–
CCCCCCCCCC(=O)O[C@H]1CC[C@H]2[C@@H]3CCC4=CC(=O)CC[C@]4(C)[C@H]3CC[C@]12C	–	4.15%	–

test: Primary qHTS for inhibitors of La Crosse Virus (LACV) - induced cell death in SH-SY5Y cells (AID 1508616; active = well fitted inhibition curve with a large enough effect; note: potency is the fitted concentration of half-maximal effect;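 for activity change: top concentration of the series differs between compounds; 0% = infected DMSO wells and 100% = uninfected DMSO wells; higher means more rescue of cells from virus-induced death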); details: SH-SY5Y LACV cytopathicity rescue, ATP luminescence, 6 d; series mostly up to 9.63 µM; activity change: at the top concentration
Method in brief: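 SH-SY5Y cells (6000/well) plated 24 h, then given compounds by pin transfer and LACV at 0.01 MOI for 6 days at 37C. Viability measured by ATPLite luminescence, normalized to infected DMSO and uninfected DMSO.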

SMILES	activity change [%]	Potency
NC(Cc1cc(O)c(O)cc1O)C(=O)O (configuration not stated)	-16.9	–
COc1ccc2c(c1)C13CCCCC1C(C2)N(C)CC3 (configuration not stated)	-19.4	–
CN1C2CCC1CC(OC(c1ccccc1)c1ccccc1N)C2 (configuration not stated)	-14.3	–
CCCCCCC(C)(C)c1ccc([C@@H]2C[C@H](O)CC[C@H]2CCCO)c(O)c1	47.3	–
N[C@@H](Cn1ccc(=O)[nH]c1=O)C(=O)O	21.2	–
COc1ccc2c(c1)c(CCN1CCOCC1)c(C)n2C(=O)c1cccc(Cl)c1Cl	55.1	–
Clc1ccc(N2CC3CCC(C2)N3)nn1	-18	–
Nc1ccc(CCN2CCN(c3cccc(C(F)(F)F)c3)CC2)cc1	3.59	–
NCC(CP(=O)(O)O)c1ccc(Cl)cc1 (configuration not stated)	27	–
C=CCN(C1=NCCN1)c1c(Cl)cccc1Cl	-19.4	–
NC(Cc1ccc(N(CCCl)CCCl)cc1)C(=O)O (configuration not stated)	–	0.794 µM (active)
CCN(CCCl)Cc1ccccc1Br	–	2.82 µM (active)
c1ccc2c(N3CCNCC3)cccc2c1	-3.49	–
N#C/C(=C/c1ccc(O)c(O)c1)C(N)=S	29.9	–
C[Se]C[C@H](N)C(=O)O	12.4	–
C[C@H](N)CN1CCc2ccc(Br)cc21	-5.05	–
C=CCN1CC[C@]23c4c5ccc(O)c4O[C@H]2/C(=N/NC(=O)c2ccccc2)CC[C@@]3(O)[C@H]1C5	-15.8	–
CCCN(CCC)CCc1c[nH]c2ccc(C(N)=O)cc12	13.4	–
O=c1c2ccccc2[se]n1-c1ccccc1	136	–
CN1CC[C@@]2(C)c3cc(OC(=O)Nc4ccccc4)ccc3N(C)[C@@H]12	0.603	–
